Measurements: the supplement of paper PMC10849652
Targets with a hit are over-represented here; the source holds about 8,800 in all. About 0.5% of all pairs of compound and target were hits. Unmarked numbers belong to inactive results.

Legend:
Test in all cases: log2 fold change, soluble protein after heating vs DMSO (PISA); higher = thermal stabilisation; K562 lysate, 10 uM; active = over 0.2 and 3.5 SD of the protein, either way, in both replicates (recomputed)
alvocidib = compound: CN1CC[C@H](c2c(O)cc(O)c3c(=O)cc(-c4ccccc4Cl)oc23)[C@H](O)C1 [alvocidib]
Summary of the method: (§1)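 To prepare the extract, K562 pellets were dounce-homogenised in PBS pH 7.4 with 1 mM MgCl2, giving crude material at 1 mg/mL protein. This was treated with 10 μM compound for 30 min, then heated in aliquots for 3 min over 48°C-58°C before pooling and addition of NP-40 to 0.5% at 4°C. Centrifugation at 21,000xg for 90 min left soluble protein in the supernatant, which TMTpro 16plex LC-MS/MS quantified with equalised channel sums. Results are log-two fold changes in thermal stability compared with solvent controls, from duplicates.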

Tubastatin A = compound: CN1CCc2c(c3ccccc3n2Cc2ccc(C(=O)NO)cc2)C1 [Tubastatin A]
Summary of the method: as §1

[1] = compound: CNC(=O)C1=CC=CC=C1NC2=NC(=NC=C2Cl)NC3=C(C=C(C=C3)N4CCOCC4)OC
Summary of the method: as §1

defactinib = compound: CNC(=O)c1ccc(Nc2ncc(C(F)(F)F)c(NCc3nccnc3N(C)S(C)(=O)=O)n2)cc1 [defactinib]
Summary of the method: as §1

[2] = compound: CNc1nc(-c2ccc3c(N)n[nH]c3c2)cc(N2C[C@@H](C(=O)NC3CCCCC3)CC[C@H]2C)n1
Summary of the method: as §1

encorafenib = compound: COC(=O)N[C@@H](C)CNc1nccc(-c2cn(C(C)C)nc2-c2cc(Cl)cc(NS(C)(=O)=O)c2F)n1 [encorafenib]
Summary of the method: as §1

[3] = compound: COC(=O)[C@H](CCSC)NC(=O)C1=C(C=C(C=C1)NC[C@H](CS)N)C2=CC=CC=C2
Summary of the method: as §1

alisertib = compound: COc1cc(Nc2ncc3c(n2)-c2ccc(Cl)cc2C(c2c(F)cccc2OC)=NC3)ccc1C(=O)O [alisertib]
Summary of the method: as §1

[4] = compound: COc1cc2nc(-c3cc(F)ccc3O)nc(N[C@@H]3CNC[C@H]3C(C)(C)O)c2cc1OC
Summary of the method: as §1

gefitinib = compound: COc1cc2ncnc(Nc3ccc(F)c(Cl)c3)c2cc1OCCCN1CCOCC1 [gefitinib]
Summary of the method: as §1

Chain of UniProt Q9H204 (Q9H204 whole entry, looked up): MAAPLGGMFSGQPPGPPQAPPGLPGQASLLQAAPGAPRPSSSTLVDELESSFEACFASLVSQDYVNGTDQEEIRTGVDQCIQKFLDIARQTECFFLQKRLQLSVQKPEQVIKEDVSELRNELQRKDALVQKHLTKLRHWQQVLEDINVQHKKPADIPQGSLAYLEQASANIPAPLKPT
Chain of UniProt Q13164 (Q13164 whole entry, looked up): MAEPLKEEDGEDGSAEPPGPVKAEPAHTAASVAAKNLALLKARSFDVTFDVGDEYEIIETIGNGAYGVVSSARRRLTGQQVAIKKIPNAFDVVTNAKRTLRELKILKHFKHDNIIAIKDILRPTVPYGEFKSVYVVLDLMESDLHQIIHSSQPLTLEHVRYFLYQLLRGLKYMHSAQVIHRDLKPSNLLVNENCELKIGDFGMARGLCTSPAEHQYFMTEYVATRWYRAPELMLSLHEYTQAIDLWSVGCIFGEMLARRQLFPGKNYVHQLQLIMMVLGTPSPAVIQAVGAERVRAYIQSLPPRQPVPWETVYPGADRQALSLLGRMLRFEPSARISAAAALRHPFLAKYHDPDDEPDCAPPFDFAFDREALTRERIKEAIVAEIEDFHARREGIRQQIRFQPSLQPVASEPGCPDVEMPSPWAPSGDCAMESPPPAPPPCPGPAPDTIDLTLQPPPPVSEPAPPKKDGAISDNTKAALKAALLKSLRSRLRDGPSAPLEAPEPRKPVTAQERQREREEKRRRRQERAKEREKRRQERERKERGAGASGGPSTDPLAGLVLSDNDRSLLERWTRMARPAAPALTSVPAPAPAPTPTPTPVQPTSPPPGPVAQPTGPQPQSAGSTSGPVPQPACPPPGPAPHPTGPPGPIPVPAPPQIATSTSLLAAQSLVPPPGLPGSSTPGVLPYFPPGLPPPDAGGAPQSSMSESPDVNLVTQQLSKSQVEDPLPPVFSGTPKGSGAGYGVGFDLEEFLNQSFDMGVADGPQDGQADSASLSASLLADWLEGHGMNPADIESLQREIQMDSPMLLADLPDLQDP
Chain of UniProt Q96G25 (Q96G25 whole entry, looked up): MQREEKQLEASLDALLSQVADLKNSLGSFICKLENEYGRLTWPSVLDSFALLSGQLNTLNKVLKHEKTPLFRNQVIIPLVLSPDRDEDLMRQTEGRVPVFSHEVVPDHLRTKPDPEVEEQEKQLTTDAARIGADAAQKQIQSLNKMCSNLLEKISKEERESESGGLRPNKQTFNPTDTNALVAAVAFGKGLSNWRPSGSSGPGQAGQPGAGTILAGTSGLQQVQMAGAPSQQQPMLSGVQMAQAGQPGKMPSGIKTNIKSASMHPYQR
Chain of UniProt Q9UMN6 (Q9UMN6 whole entry, looked up): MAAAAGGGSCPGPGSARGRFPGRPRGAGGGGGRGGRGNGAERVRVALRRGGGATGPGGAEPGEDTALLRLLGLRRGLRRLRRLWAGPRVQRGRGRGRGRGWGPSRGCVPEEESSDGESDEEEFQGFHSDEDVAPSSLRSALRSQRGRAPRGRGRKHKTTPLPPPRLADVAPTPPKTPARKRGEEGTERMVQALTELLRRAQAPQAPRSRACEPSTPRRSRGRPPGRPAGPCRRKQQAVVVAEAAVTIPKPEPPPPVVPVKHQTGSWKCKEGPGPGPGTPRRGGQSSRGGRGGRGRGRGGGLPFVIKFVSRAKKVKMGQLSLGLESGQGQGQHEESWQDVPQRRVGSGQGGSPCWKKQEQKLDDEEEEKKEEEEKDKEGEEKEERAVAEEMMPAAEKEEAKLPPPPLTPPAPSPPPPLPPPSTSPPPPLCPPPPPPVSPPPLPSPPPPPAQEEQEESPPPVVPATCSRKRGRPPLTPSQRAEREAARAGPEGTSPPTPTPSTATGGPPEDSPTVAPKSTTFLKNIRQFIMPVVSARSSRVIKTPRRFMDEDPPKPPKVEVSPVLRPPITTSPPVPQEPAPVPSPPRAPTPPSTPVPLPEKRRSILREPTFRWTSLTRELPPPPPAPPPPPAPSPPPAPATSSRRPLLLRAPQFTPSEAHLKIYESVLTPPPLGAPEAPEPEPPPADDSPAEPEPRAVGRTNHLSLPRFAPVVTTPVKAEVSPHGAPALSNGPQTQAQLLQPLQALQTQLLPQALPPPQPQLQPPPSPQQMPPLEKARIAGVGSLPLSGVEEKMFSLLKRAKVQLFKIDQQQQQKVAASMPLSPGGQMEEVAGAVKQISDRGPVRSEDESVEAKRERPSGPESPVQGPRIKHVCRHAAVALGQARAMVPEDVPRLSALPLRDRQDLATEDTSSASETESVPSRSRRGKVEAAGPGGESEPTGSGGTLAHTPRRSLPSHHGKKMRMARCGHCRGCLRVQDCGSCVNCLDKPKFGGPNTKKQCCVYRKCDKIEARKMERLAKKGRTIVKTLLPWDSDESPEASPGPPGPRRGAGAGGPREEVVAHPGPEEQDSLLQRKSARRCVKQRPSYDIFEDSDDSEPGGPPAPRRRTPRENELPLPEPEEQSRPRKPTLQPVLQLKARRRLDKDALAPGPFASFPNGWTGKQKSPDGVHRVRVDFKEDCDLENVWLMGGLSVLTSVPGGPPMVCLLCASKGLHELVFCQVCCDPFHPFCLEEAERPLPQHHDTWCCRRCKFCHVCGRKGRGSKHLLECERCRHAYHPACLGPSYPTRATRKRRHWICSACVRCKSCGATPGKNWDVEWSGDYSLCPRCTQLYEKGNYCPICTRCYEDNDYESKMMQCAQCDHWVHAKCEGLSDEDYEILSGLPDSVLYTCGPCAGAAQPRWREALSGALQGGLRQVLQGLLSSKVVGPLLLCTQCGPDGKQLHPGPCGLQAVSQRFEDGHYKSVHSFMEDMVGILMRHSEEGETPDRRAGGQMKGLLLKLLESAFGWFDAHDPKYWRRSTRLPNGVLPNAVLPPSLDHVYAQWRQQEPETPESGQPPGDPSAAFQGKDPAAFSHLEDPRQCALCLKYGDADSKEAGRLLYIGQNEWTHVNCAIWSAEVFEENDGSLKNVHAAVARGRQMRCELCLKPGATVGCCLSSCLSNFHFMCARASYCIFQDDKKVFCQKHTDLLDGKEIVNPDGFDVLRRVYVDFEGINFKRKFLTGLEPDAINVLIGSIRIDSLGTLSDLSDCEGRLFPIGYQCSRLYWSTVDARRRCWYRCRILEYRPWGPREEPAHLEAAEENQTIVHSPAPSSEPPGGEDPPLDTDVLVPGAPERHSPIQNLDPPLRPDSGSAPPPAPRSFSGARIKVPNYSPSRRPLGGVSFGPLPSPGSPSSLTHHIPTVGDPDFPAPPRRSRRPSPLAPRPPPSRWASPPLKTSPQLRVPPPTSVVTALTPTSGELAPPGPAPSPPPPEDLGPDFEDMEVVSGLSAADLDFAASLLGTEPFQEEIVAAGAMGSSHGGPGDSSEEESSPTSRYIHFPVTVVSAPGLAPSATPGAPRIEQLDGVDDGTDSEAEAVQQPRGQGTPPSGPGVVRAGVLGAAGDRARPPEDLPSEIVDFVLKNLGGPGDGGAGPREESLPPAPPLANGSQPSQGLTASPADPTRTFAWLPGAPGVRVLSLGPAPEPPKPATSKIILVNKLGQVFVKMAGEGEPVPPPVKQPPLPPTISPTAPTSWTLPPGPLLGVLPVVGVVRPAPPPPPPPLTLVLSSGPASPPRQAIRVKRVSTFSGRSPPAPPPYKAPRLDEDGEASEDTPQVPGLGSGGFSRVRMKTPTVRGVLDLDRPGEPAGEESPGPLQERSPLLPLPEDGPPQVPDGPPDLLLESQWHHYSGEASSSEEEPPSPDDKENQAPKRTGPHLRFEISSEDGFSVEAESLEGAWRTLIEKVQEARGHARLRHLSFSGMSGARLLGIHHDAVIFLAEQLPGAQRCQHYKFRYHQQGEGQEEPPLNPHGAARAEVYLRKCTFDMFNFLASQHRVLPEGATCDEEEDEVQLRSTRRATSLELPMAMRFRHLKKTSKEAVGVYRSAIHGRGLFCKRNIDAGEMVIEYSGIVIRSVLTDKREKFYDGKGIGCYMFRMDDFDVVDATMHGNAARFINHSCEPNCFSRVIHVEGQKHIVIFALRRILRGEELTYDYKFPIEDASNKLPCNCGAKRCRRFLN
Chain of UniProt P08473 (P08473 whole entry, looked up): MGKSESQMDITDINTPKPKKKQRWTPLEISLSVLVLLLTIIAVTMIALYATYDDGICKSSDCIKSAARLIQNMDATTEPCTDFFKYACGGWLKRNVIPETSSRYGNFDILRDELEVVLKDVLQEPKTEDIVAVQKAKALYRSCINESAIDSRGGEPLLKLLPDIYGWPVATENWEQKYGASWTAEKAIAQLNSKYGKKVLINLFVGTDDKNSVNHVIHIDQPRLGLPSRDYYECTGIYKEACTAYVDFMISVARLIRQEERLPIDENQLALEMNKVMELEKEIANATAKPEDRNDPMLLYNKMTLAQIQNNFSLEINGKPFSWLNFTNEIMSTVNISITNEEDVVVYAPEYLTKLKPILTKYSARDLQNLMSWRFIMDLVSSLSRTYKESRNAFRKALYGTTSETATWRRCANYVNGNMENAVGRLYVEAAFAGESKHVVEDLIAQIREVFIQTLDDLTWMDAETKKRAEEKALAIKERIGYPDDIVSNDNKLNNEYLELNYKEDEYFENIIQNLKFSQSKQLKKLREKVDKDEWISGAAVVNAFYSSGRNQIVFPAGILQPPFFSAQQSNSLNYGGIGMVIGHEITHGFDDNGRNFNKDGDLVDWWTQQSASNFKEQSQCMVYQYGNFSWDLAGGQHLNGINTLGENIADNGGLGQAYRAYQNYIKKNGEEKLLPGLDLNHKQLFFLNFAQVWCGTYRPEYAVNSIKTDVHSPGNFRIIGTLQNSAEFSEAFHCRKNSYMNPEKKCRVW
Chain of UniProt P53778 (P53778 whole entry, looked up): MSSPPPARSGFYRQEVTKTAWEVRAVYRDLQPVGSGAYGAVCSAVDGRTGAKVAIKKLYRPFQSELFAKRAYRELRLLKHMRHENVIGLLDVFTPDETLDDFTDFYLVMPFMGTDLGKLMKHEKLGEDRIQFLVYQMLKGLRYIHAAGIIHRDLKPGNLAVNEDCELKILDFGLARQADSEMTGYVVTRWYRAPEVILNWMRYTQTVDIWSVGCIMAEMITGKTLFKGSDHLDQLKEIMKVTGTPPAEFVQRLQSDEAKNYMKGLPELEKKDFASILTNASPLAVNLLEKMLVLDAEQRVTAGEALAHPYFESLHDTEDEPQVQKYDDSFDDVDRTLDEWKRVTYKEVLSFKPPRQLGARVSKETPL

Target | log2 fold change (alvocidib) | log2 fold change (Tubastatin A) | log2 fold change [1] | log2 fold change (defactinib) | log2 fold change [2] | log2 fold change (encorafenib) | log2 fold change [3] | log2 fold change (alisertib) | log2 fold change [4] | log2 fold change (gefitinib)
MPI (UniProt P34949) | 0.051 | 0.024 | -0.02 | -0.007 | 0.035 | -0.01 | 0.477 (active) | 0.018 | 0.01 | -0.014
MAP3K4 (UniProt Q9Y6R4) | -0.027 | -0.113 | 0.366 (active) | 0.071 | -0.018 | -0.171 | 0.128 | -0.028 | -0.045 | 0.081
MAP4K2 (UniProt Q12851) | 0.111 | -0.189 | -0.02 | 0.086 | 0.055 | -0.183 | -0.234 | – | 0.219 | –
MAD2L1BP isoform 3 (UniProt Q15013) | 0.047 | -0.135 | 0.088 | 0.068 | -0.012 | 0.138 | 0.234 | 0.052 | -0.009 | -0.054
MED8 isoform 2 (UniProt Q96G25) | 0.026 | -0.048 | 0.023 | -0.009 | 0.045 | 0.056 | -0.113 | -0.07 | 0.059 | -0.038
MRPL35 (UniProt Q9NZE8) | 0.057 | -0.226 | 0.01 | 0.014 | 0.033 | – | – | 0.01 | -0.072 | 0.009
MED10 (UniProt Q9BTT4) | 0.038 | 0.041 | 0.042 | 0.068 | 0.045 | 0.11 | -0.185 | 0.082 | -0.03 | -0.045
MAST2 (UniProt Q6P0Q8) | -0.096 | -0.06 | 0.219 | -0.009 | -0.009 | 0.114 | 0.078 | – | -0.002 | –
MAN2B2 (UniProt Q9Y2E5) | 0.199 | 0.029 | -0.006 | – | 0.059 | -0.004 | 0.073 | 0.032 | 0.049 | -0.017
LIMK1 (UniProt P53667) | -0.135 | 0 | – | -0.053 | -0.085 | 0.489 (active) | -0.086 | -0.261 | -0.203 | 0.106
LYN isoform 2 (UniProt P07948) | 0.138 | -0.153 | 0.175 | – | 0.014 | -0.063 | 0.301 | 0.229 | – | 0.054
KRIT1 (UniProt O00522) | – | -0.034 | 0.089 | 0.045 | 0.102 | 0.118 | 0.123 | 0.038 | -0.055 | 0.029
LEPROT (UniProt O15243) | 0.006 | 0.01 | 0 | – | – | -0.003 | 0.01 | – | 0.022 | –
MRC2 (UniProt Q9UBG0) | 0.04 | – | -0.062 | – | 0.05 | 0.031 | -0.301 | -0.075 | – | 0.046
MARCHF6 (UniProt O60337) | 0.07 | – | -0.039 | 0.046 | 0.084 | 0.08 | -0.05 | -0.321 | 0.008 | 0.019
MAP3K6 (UniProt O95382) | – | – | – | -0.096 | – | 0.167 | -0.031 | 0.026 | – | -0.022
LY6E (UniProt Q16553) | -0.726 | – | – | -0.024 | – | 0.03 | -0.005 | 0.029 | 0.016 | -0.013
MRPL22 (UniProt Q9NWU5) | 0.018 | -0.033 | 0.036 | – | – | – | – | -0.003 | -0.052 | -0.051
MAPK12 (UniProt P53778) | – | 0.022 | 0.025 | -0.077 | 0.054 | -0.001 | 0.035 | -0.114 | – | -0.057
METTL21A (UniProt Q8WXB1) | 0.009 | 0.052 | 0.087 | – | 0 | – | – | 0.004 | 0.011 | -0.028
KLHL12 isoform 2 (UniProt Q53G59) | – | -0.156 | -0.051 | -0.025 | -0.02 | – | – | 0.023 | 0.086 | -0.048
LRRC9 (UniProt Q6ZRR7) | 0.911 | – | – | -0.056 | – | -0.022 | 0.003 | – | – | –
MAP4K4 isoform 6 (UniProt O95819) | – | 0.024 | -0.067 | – | -0.016 | 0.207 | -0.034 | – | -0.058 | –
MINDY1 isoform 3 (UniProt Q8N5J2) | – | 0.093 | -0.031 | 0.021 | -0.054 | 0.03 | -0.053 | 0.001 | 0.103 | 0.134

Target | log2 fold change (alvocidib) | log2 fold change (Tubastatin A) | log2 fold change [1] | log2 fold change (defactinib) | log2 fold change [2] | log2 fold change (encorafenib) | log2 fold change [3] | log2 fold change (alisertib) | log2 fold change [4] | log2 fold change (gefitinib)
MMS22L (UniProt Q6ZRQ5) | 0.068 | – | -0.011 | 0.06 | -0.03 | -0.007 | 0.017 | -0.004 | 0.055 | 0.035
MCMBP isoform 2 (UniProt Q9BTE3) | – | -0.142 | 0.102 | 0.089 | 0.199 | -0.015 | 0.124 | 0.067 | -0.091 | -0.082
LSM11 (UniProt P83369) | 0.134 | – | -0.15 | -0.119 | 0.009 | 0.082 | 0.041 | – | – | –
KIF21A (UniProt H0YI78) | – | – | 0.056 | – | -0.01 | – | – | -0.003 | 0.029 | -0.1
LRPPRC (UniProt H7C3W8) | – | – | – | -0.063 | – | – | – | – | – | –
MAPKAP1 (UniProt Q9BPZ7) | – | -0.125 | -0.119 | – | 0.081 | -0.051 | 0.036 | -0.094 | – | 0.07
MME (UniProt P08473) | -0.01 | 0.081 | 0.048 | – | 0.142 | – | – | -0.079 | -0.018 | 0.066
LGALS3BP (UniProt Q08380) | -0.187 | – | -0.234 | -0.133 | -0.571 (active) | 0.023 | 0.082 | -0.074 | 0.092 | 0.019
MAPK3 (UniProt H0YEX6) | – | – | – | – | – | – | – | -0.128 | – | -0.016
KIFC3 isoform 6 (UniProt Q9BVG8) | -0.786 (active) | – | 0.003 | -0.255 | 0.308 | -0.053 | 0.04 | – | – | –
MEX3A (UniProt A1L020) | – | 0.037 | – | -0.068 | 0.037 | – | – | -0.097 | – | 0.207
MAPK7 (UniProt Q13164) | 0.069 | – | 0.002 | – | – | -0.03 | -0.114 | – | 0.157 | –
KLC1 isoform 10 (UniProt Q07866) | – | – | 0.147 | – | – | 0.06 | -0.109 | – | – | –
MED28 (UniProt Q9H204) | -0.292 | 0.05 | 0.14 | – | 0.081 | – | – | 0.011 | -0.024 | -0.217
MAP4 isoform 5 (UniProt P27816) | – | 0.077 | 0.087 | -0.086 | 0.138 | -0.051 | -0.025 | 0.047 | -0.028 | 0.039
MED25 isoform 3 (UniProt Q71SY5) | 0 | 0.056 | -0.033 | – | -0.022 | -0.123 | 0.005 | 0.125 | 0.01 | -0.029
LRRIQ1 (UniProt Q96JM4) | – | -0.096 | – | -0.031 | – | – | – | – | -0.037 | –
KMT2B (UniProt Q9UMN6) | – | – | -0.083 | – | 0.246 | 0.127 | -0.008 | – | – | –
KRAS isoform 2 (UniProt P01116) | – | 0.076 | -0.037 | – | 0.046 | -0.109 | -0.062 | – | 0.019 | –
MCUB (UniProt Q9NWR8) | 0.019 | 0.105 | -0.032 | – | -0.074 | – | – | 0.121 | -0.062 | -0.046
KIF18B (UniProt Q86Y91) | – | – | – | – | -0.067 | -0.159 | -0.04 | – | 0.046 | –
LRP1 (UniProt Q07954) | – | – | – | -0.108 | – | -0.091 | 0.043 | – | 0.034 | –
LRRC7 (UniProt Q96NW7) | 0.069 | 0.079 | – | 0.251 | 0.058 | -0.103 | 0.026 | – | -0.016 | –
MAP4K4 isoform 3 (UniProt O95819) | – | -0.016 | -0.028 | 0.03 | -0.08 | -0.075 | -0.014 | – | 0.035 | -0.051
